For assay [1], the target named is Cytochrome P450 3A4 (Homo sapiens) (UniProt P08684). The assay is described as follows: qHTS Assay for Activators of Cytochrome P450 3A4 (AID 885). Also: nearly all actives have a fitted effect of over 65% in size. The method in brief: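 Human CYP3A4 dealkylates Luciferin-PPXE to luciferin, which luciferase detection converts to light. Substrate was at its KM (25uM), buffer 200mM KPO4, reaction 60 min at RT.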
Assay [2] in a line: Confirmation and Secondary Assay for Modulators of Hemoglobin Beta Chain Splicing at IVS2 654 locus (AID 910). Also: % of control where 0% means no effect. The essentials: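 HeLa cells stably carrying EGFP interrupted by mutant beta-globin IVS2-654 intron (CMV-driven) were treated with compound for 2 days at 37C; corrected splicing was scored as total peak GFP intensity per well (488 nm excitation, 500-520 nm emission).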

Assay [3] in a line: Confirmation and Secondary Assay for Modulators of Hemoglobin Beta Chain Splicing at IVS2 705 locus (AID 930).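 Also: HeLa cells stably expressing the EGFP-705 splicing reporter; GFP fluorescence per well restored by corrected splicing of the IVS2-705 intron in EGFP; % of control where 0% means no effect.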 The essentials:
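HeLa cells stably carrying EGFP interrupted by mutant beta-globin intron 2 (IVS2-705) treated 2 days at 37C with compound; 500 nM antisense PNA as control. Correct splicing read as total peak GFP intensity per well by laser-scanning cytometry.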

Assay [4] is described as follows: qHTS Assay for Lipid Storage Modulators (AID 1519; calls by dose curve; as to activity change, negative = inhibition: % is scaled to controls: 0 for no effect and ±100 for the full control effect). The settings on record: Drosophila S3 cells, BODIPY lipid droplet/cell ratio, laser cytometry, cells loaded with oleic acid. The method in brief: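 Cells seeded at 5,000 per well were treated with compounds over a concentration series and loaded with oleic acid (400 uM, as added). Lipid droplet fluorescence (488 nm excitation, 500-530 nm channel) was read by laser-scanning cytometry and normalized to 20 uM Triacsin C.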

For assay [5], the target named is Tyrosyl-DNA phosphodiesterase 1 (Homo sapiens) (UniProt Q9NUW8). Briefly: Confirmation Assay for Inhibitors of Tyrosyl-DNA Phosphodiesterase (TDP1) (AID 489007). Also: potency is read from the fitted curve at half-maximal effect; nearly all actives have a fitted effect of over 40% in size. The settings on record: recombinant human TDP1 enzymatic activity, dose-response. The method in brief:
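Compounds are preincubated 15 min at room temperature with 1 nM recombinant human Tdp1. The reaction starts on adding 15 nM FITC-phosphotyrosine DNA substrate, runs 5 min, and is detected by AlphaScreen beads after 10 min.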

For the next assay, the target named is Furin (Homo sapiens) (UniProt P09958). The assay is described as follows: Furin counterscreen qHTS for Zika virus inhibitors (AID 1347149). Also: nearly all actives have a fitted effect of over 70% in size. Also: potency is read from the fitted curve at half-maximal effect.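 As to activity change, negative = inhibition: purified recombinant full-length human furin enzyme at 5 nM; fluorescence gain from furin cutting a BOC-RVRR-AMC peptide substrate over 15 min; top concentration of the series differs between compounds; plate controls were no-inhibitor control for no effect and no-enzyme control for full effect.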 The method in brief: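 Counterscreen measures cleavage of 2 microM BOC-RVRR-AMC, below its ~15 microM Km, by 5 nM full-length human furin at pH 7.0 after a 15-min compound preincubation. Inhibition derives from the 15-min fluorescence increase at 37C.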
Chain of Furin (Homo sapiens) (P09958 whole entry, looked up): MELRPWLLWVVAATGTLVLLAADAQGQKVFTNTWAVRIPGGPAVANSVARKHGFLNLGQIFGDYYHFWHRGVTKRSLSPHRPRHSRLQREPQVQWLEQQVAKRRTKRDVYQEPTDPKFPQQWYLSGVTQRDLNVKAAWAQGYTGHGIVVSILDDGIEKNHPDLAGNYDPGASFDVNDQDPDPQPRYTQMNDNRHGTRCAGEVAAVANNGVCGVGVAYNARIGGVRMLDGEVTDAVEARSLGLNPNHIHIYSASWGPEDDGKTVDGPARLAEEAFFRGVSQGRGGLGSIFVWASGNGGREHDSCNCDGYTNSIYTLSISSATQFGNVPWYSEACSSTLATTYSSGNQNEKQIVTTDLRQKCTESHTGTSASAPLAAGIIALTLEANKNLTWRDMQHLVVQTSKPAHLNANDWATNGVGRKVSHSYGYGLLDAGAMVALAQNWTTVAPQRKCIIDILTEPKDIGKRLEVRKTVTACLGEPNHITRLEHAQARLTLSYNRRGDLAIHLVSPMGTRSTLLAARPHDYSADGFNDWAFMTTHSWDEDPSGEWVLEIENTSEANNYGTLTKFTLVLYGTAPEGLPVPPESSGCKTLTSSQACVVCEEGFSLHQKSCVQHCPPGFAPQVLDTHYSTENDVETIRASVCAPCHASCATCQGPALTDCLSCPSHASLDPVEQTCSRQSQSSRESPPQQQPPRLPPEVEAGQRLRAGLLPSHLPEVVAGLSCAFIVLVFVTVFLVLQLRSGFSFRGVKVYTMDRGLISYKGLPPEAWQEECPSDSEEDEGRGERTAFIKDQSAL
(In general: A counterscreen serves to expose hits that act by an unwanted route or on another target.)

A short description of assay [6]: Confirmatory screen GU Rhodamine qHTS for Zika virus inhibitors qHTS (AID 1347157). Also: nearly all actives have a fitted effect of over 70% in size. Also: potency is read from the fitted curve at half-maximal effect.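 As to activity change, negative = inhibition: plate controls were no-inhibitor wells for no effect and no-enzyme wells for full effect.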 The method in brief:
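Percent inhibition derives from the 15-min fluorescence change (ex 480, em 540 nm), normalized to no-enzyme and no-inhibitor wells. Reactions contained 25 nM NS2B-NS3 complex and 1.5 microM substrate in 10 mM Tris-HCl pH 8.0.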

Assay [7] can be described thus: ZIKV-mCherry secondary qHTS for Zika virus inhibitors (AID 1347158). Also: top concentration of the series differs between compounds. The essentials: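 Compounds were tested in Vero monkey kidney cells infected with recombinant mCherry-expressing Zika virus at MOI 1 for 48-72 h at 37 °C. Fixed cells were nuclear-stained and imaged, and infection rate was taken as the fraction of mCherry-positive cells.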
(qHTS replaces the single test concentration by a dilution series.)

Assay [8] is described as follows: Confirmatory screen NINDS Rhodamine qHTS for Zika virus inhibitors (AID 1347161). Also: potency is read from the fitted curve at half-maximal effect; nearly all actives have a fitted effect of over 60% in size. The method in brief:
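In 10 mM Tris-HCl pH 8.0 containing 0.01% Tween 20, linked NS2B-NS3 protease (25 nM final) is exposed to test compounds for 15 min. Cleavage of 1.5 microM Rhodamine110 substrate is tracked by fluorescence over 15 min.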

Assay [9] deals with Zika virus NS2B-NS3 protease (linked). Briefly: 384 well plate NINDS AMC confirmatory qHTS for Zika virus inhibitors (AID 1347163). Also: potency is read from the fitted curve at half-maximal effect; nearly all actives have a fitted effect of over 50% in size. The method in brief:
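Fluorescence at 355/460 nm was read after 25 minutes of cleavage of 30 microM Ac-VKTGKR-AMC at room temperature, in the dark. Before substrate addition, compounds (up to 1 mM final) sat ~15 minutes with 5, 30 or 60 nM linked protease. Signals were normalized to no-enzyme and no-inhibitor wells.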

Assay [10] relates to Zika virus NS2B-NS3 protease (linked construct). The assay is described as follows: 384 well plate NINDS Rhodamine confirmatory qHTS for Zika virus inhibitors (AID 1347164).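 Also: fluorescence from protease cleavage of Ac-LKRR-rhodamine 110 substrate; potency is read from the fitted curve at half-maximal effect; nearly all actives have a fitted effect of over 65% in size.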 The method in brief: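 Linked protease at a final 5 nM, 30 nM or 60 nM was preincubated ~15 min with compounds, then given 10 microM Ac-LKRR-Rhodamine 110. Fluorescence (ex 485/em 538 nm) after 25 min in the dark at room temperature.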

For assay [11] the test system is unchanged. The assay is described as follows: Confirmatory screen NINDS AMC qHTS for Zika virus inhibitors (AID 1347152). Also: nearly all actives have a fitted effect of over 70% in size. Also: potency is read from the fitted curve at half-maximal effect.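 As to activity change, negative = inhibition: AMC fluorescence gain from cleaved Bz-Nle-KRR-AMC substrate over 15 min; top concentration of the series differs between compounds; 0% = no-inhibitor control and -100% = no-enzyme control.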 The method in brief: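 Purified NS2B-NS3 protease with NS2B hydrophilic domain linked to NS3 protease domain by flexible linker, 1 nM final in 10 mM Tris-HCl pH 8.0, 0.01% Tween 20. Compounds preincubated 15 min, room temperature; Bz-Nle-KRR-AMC 10 microM (Km 18.3 µM); 15-min fluorescence change, 4-parameter Hill fit.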

A short description of assay [12]: Tertiary RLuc qRT-PCR qHTS assay for Zika virus inhibitors (AID 1347169). Also: top concentration of the series differs between compounds; % is scaled to controls: 0 for no effect and ±100 for the full control effect; nearly all actives have a fitted effect of over 55% in size. The essentials:
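Vero cells (1,000 per well) plated overnight at 37 degrees C, treated with compound in DMSO, then infected with recombinant ZIKV-RLuc (Cambodian) at MOI 1-2 for 48-72 hrs. Live-cell Renilla luciferase substrate added; luminescence read after 1-1.5 hrs.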
(Real-time PCR tracks product formation cycle by cycle.)

A short description of assay [13]: HepG2 cells viability qHTS for Zika virus inhibitors (AID 1347168). Also: % is scaled to controls: 0 for no effect and ±100 for the full control effect. The method in brief:
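To flag cytotoxic protease inhibitors, viability is measured by ATP-dependent luminescence (CellTiter Glo) after cells attached overnight receive compound for 24 to 48 hours in DMEM with 4% FBS.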

Assay [14] in a line: Primary qHTS for small molecule stabilizers of the endoplasmic reticulum resident proteome: Secreted ER Calcium Modulated Protein (SERCaMP) assay (AID 1508630). Also: % is scaled to controls: 0 for no effect and ±100 for the full control effect. The method in brief:
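The SH-SY5Y reporter protocol was run at 3 concentrations up to 38.3 uM (primary) or 11 concentrations (follow-up): 16 h compound, 100 nM thapsigargin for 4 h, then extracellular luciferase luminescence.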

In assay [15] the test system is Zika virus NS2B-NS3 protease (unlinked complex). Briefly: Confirmatory screen GU AMC qHTS for Zika virus inhibitors (AID 1347153).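 Also: percent inhibition with 0% = no inhibitor control and 100% = no enzyme control; nearly all actives have a fitted effect of over 70% in size.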 The essentials: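 Unlinked NS2B-NS3 complex (25 nM) in 10 mM Tris-HCl pH 8.0, 0.01% Tween 20 preincubated 15 min with compound, then 10 microM Bz-Nle-KRR-AMC (Km 18.3 µM). Fluorescence change over 15 min, normalized, Hill-fitted.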

Records with an inconclusive call do not appear. The source made the active and inactive calls. Unless noted, calls follow the shape of the dose curve; as a rule, active = well fitted curve in the direction sought with a large enough effect; inconclusive = small, poorly fitted or top-dose-only effect, or another doubt; inactive = no such curve, though single readings can be large; an effect the other way counts as inactive or inconclusive.

Experimental findings from PubChem BioAssay (NCATS) are described below.

Chain of Cytochrome P450 3A4 (Homo sapiens) (P08684 whole entry, looked up): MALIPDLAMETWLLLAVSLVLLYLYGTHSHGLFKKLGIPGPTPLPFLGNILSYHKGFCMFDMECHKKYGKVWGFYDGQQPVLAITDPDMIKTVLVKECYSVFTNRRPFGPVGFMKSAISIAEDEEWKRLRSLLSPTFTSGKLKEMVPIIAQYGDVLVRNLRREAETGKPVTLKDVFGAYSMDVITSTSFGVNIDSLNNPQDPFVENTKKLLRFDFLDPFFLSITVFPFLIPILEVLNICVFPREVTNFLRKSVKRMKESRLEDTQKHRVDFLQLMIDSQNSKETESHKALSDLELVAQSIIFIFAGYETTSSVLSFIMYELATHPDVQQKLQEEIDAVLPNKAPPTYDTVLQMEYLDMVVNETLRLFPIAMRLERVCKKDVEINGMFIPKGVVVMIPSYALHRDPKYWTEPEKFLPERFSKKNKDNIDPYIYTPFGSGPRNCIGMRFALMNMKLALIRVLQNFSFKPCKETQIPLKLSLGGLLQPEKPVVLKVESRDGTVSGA
Chain of Tyrosyl-DNA phosphodiesterase 1 (Homo sapiens) (Q9NUW8 whole entry, looked up): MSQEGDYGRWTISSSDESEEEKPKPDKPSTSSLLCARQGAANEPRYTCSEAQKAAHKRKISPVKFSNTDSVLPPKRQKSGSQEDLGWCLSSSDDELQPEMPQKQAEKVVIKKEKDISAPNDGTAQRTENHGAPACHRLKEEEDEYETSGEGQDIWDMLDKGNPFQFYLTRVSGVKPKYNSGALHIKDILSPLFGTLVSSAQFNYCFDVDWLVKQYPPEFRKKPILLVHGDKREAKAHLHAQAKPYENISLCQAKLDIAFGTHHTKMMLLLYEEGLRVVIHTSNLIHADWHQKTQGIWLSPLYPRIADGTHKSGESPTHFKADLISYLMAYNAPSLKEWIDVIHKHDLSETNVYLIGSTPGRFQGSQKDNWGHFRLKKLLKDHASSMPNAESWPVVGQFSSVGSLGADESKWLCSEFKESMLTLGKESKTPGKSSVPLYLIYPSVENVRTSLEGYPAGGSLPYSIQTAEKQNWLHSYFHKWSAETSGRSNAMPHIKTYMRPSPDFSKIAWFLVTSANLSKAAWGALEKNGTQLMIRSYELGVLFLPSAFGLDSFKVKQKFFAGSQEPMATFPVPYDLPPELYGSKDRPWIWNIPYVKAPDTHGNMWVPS

As to `O=c1c(-c2cc(O)c(O)c(O)c2)coc2cc(O)c(O)c(O)c12`, the Potency entry (in [1]; in the assay with Furin (Homo sapiens); in assay [7]) was “inactive” each time. In addition, the compound was called inactive in assay [2] and in assay [3]. Moreover, the activity change, negative = inhibition in assay [4] (at 57.5 µM (top of the series)) was 15.6% (inactive). For the same compound, the max response in assay [4] (measured here: cell count channel max response) came to 7.38%; in [4] (measured here: lipid channel max response), 21.8%. Also, the Potency in assay [5] was 0.282 µM (active); in assay [6] it was 22.4 µM (active); in assay [8], 12.6 µM (active); in assay [9], 316 µM (active); in assay [10], 126 µM (active).
For the compound `O=C(O)c1ccc(-c2cc(C(F)(F)F)ccc2Cl)cc1`, the Potency result (with Furin (Homo sapiens); in [11]; in assay [7]) was “inactive” each time.
In the case of `Clc1nc2n[nH]nc2nc1Cl`, the Potency was 39.8 µM (active) with Furin (Homo sapiens) and 22.4 µM (active) in assay [11]. Besides, the Potency result in [7] and in assay [12] was “inactive” in each case.
As for `CCN(CC)c1ccc(/C=N/NC(=O)c2ccc(O)cc2)cc1`, in the assay with Furin (Homo sapiens), the Potency was 24.1 µM (active). Further, the Potency entry in [11], in assay [13], in [12] and in assay [14] was “inactive” each time.
With `CC(=O)C(N=Nc1ccc(S(=O)(=O)Nc2ccccn2)cc1)C(=O)Nc1ccc(Cl)cc1` (stereo not given), the Potency entry (with Furin (Homo sapiens); in assay [7]; in assay [12]) was “inactive” each time. Besides, the Potency was 44.7 µM (active) in assay [11], 20 µM (active) in [8], 22.4 µM (active) in assay [9] and 25.1 µM (active) in [10].
Take `O=C(O)c1ccc(-c2ccc(OC(F)(F)F)cc2)cc1`: the Potency result (in the assay with Furin (Homo sapiens); in assay [11]; in assay [15]; in [12]) was “inactive” throughout.
As for `CCOC(=O)c1ccc(NC(=O)Cn2nnc(-c3ccc(C(F)(F)F)cc3)n2)cc1`, the Potency result (with Furin (Homo sapiens); in assay [6]) was “inactive” in each case.
Consider `COC(=O)c1ccc(NC(=O)CSc2ccc(-c3sc(-c4ccccc4)nc3C)nn2)cc1`, for which the Potency with Furin (Homo sapiens) was 46.9 µM (active). Also, the Potency entry in assay [6] was “inactive”.
Take `Cc1ccc(C(=O)Nc2ccc(C(=O)OCc3cc(=O)n4c5c(sc4n3)CCCC5)cc2)cc1`: the Potency with Furin (Homo sapiens) is 41.8 µM (active). For the same compound, in assay [6], the Potency entry is “inactive”.
Consider `O=c1oc2ccc3ccccc3c2cc1-c1nnc(Nc2cccc(C(F)(F)F)c2)s1`, for which the Potency entry (in the assay with Furin (Homo sapiens); in [6]) was “inactive” each time.
Regarding `CS(=O)(=O)c1ccc(Nc2ccc3c(c2)OCO3)c([N+](=O)[O-])c1`, the Potency result (with Furin (Homo sapiens); in [11]; in [15]; in assay [12]) was “inactive” throughout.
Consider `N#Cc1ccc(OCC2CN(Cc3cccc(C(F)(F)F)c3)C(=O)c3c(ccnc3-c3ccc(OCC(=O)O)cc3)O2)cc1` (stereo not given), for which the Potency result (in the assay with Furin (Homo sapiens); in [11]; in assay [7]) was “inactive” in each case. In addition, the Potency in assay [10] was 39.8 µM (active).
As for `CCCc1nn2c(=O)cc(COC(=O)c3ccccc3NC(=O)c3ccc(Cl)cc3)nc2s1`, the Potency in the assay with Furin (Homo sapiens) was 41.8 µM (active). Besides, the Potency result in assay [6] is “inactive”.
On to `N#Cc1ccccc1OCC1CN(Cc2cccc(C(F)(F)F)c2)C(=O)c2c(ccnc2-c2ccc(OCC(=O)O)cc2)O1` (stereo not given), for which the Potency result (with Furin (Homo sapiens); in [11]; in assay [7]; in assay [12]) was “inactive” throughout. The Potency in [9] is 70.8 µM (active); in assay [10], 56.2 µM (active).
As for `Clc1ccc(-c2nn3c(COc4cccc(OCc5nnc6sc(-c7ccc(Cl)cc7)nn56)c4)nnc3s2)cc1`, the Potency entry (in the assay with Furin (Homo sapiens); in assay [12]) was “inactive” throughout. In addition, the Potency in assay [11] is 50.1 µM (active); in assay [8] it was 20 µM (active); in assay [9], 12.6 µM (active).
